# Measurements taken from PubChem BioAssay (Tox21).
# Where “and” joins values, the source holds several entries; their conditions need not be identical. Equal entries are not always repeated. Some structures have more than one record in an assay (separate samples or runs), and their calls can disagree. Calls of active or inactive are those of the source. A call without a number means that no potency is given here. Unless noted, calls follow the shape of the dose curve; as a rule, active = well fitted curve in the direction sought with a large enough effect in the repeat runs; inconclusive = weak or mixed curves; inactive = no such curve, though single readings can be large; an effect the other way counts as inactive or inconclusive.
# What was measured:
# [1] = qHTS assay to identify small molecule antagonists of the thyroid receptor (TR) signaling pathway - cell viability counter screen (AID 743064); also: nearly all actives have a fitted effect of over 50% in size; also: potency is read from the fitted curve at half-maximal effect
# Summary of the method: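 Fluorescence from CellTiter-Fluor, added after 23.5 h exposure at 37 °C, reported viability of GH3.TRE-Luc cells co-treated with compound and 1 nM T3. Measured in the same wells as the luciferase TR readout.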
# [2] = qHTS assay to identify small molecule antagonists of the thyroid receptor (TR) signaling pathway (AID 743065); also: nearly all actives have a fitted effect of over 55% in size; also: potency is read from the fitted curve at half-maximal effect
# Summary of the method: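 GH3.TRE-Luc rat pituitary cells (two TREs driving luciferase) were dosed with compound, then stimulated with 1 nM T3 (final) for 23.5 h at 37 C. ONE-Glo luminescence was the read-out, with CellTiter-Fluor fluorescence as the cytotoxicity counter-screen.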
# [3] = tested on: thyroid hormone receptor (rat, GH3 cells); experiment: qHTS assay to identify small molecule agonists of the thyroid receptor (TR) signaling pathway (AID 743066; calls by dose curve)
# [4] = biological target: Estrogen receptor (Homo sapiens) (UniProt P03372); experiment: qHTS assay to identify small molecule antagonists of the estrogen receptor alpha (ER-alpha) signaling pathway (AID 743069; active = well fitted curve in the direction sought with a large enough effect in the signal ratio in the repeat runs, not every such curve was filed as active; inconclusive = weak or mixed curves, or effect the other way; inactive = no such curve, though single readings can be large or run the other way; the % refers to the signal ratio; also: potency is read from the fitted curve at half-maximal effect)
# Estrogen receptor (Homo sapiens), sequence (P03372 whole entry, looked up): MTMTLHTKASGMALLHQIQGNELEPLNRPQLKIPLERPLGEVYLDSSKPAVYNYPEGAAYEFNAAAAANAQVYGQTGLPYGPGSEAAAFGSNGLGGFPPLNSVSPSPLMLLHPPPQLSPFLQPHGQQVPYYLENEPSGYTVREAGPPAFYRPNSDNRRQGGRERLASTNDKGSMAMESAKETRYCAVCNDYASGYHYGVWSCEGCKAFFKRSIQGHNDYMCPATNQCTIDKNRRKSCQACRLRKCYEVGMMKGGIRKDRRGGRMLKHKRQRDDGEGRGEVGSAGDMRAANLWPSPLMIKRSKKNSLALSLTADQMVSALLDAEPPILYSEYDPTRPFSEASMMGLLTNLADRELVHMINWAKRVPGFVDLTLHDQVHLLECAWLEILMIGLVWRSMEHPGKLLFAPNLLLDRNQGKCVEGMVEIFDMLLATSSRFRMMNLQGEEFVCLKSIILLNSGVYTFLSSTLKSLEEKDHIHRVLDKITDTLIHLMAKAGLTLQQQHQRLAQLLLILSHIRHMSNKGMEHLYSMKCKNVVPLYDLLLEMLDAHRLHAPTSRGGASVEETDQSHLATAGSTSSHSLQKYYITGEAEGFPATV
# Summary of the method: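 Reporter cells (ER-alpha-bla, HEK293 background) are conditioned overnight in stripped-serum medium (2% charcoal-stripped FBS). Compound and 17beta-estradiol exposure runs 18 hr at 37C, 5% CO2.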
# [5] = qHTS assay to identify small molecule antagonists of the estrogen receptor alpha (ER-alpha) signaling pathway - cell viability counter screen (AID 743074; calls by dose curve;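 also: HEK293 cells carrying ER-alpha-UAS-bla reporter stimulated with 17beta-estradiol; nearly all actives have a fitted effect of over 45% in size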; also: potency is read from the fitted curve at half-maximal effect)
# [6] = biological target: Estrogen receptor (Homo sapiens) (UniProt P03372); experiment: qHTS assay to identify small molecule agonists of the estrogen receptor alpha (ER-alpha) signaling pathway (AID 743075; calls by dose curve;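 also: HEK293 GripTite cells with ER-alpha and UAS-driven beta-lactamase reporter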; also: potency is read from the fitted curve at half-maximal effect); conditions: HEK293 ER-alpha-UAS-bla, beta-lactamase FRET ratio, 18 h; activation: at 70.1 µM (top of the series)
# [7] = biological target: Estrogen receptor (Homo sapiens) (UniProt P03372); experiment: qHTS assay to identify small molecule agonists of the estrogen receptor alpha (ER-alpha) signaling pathway using the BG1 cell line (AID 743079); conditions: BG1Luc4E2 cells, ERE-luciferase agonist, 22 h; also: nearly all actives have a fitted effect of over 20% in size
# [8] = qHTS assay to identify small molecule antagonists of the estrogen receptor alpha (ER-alpha) signaling pathway using the BG1 cell line (AID 743080; calls by dose curve; also: nearly all actives have a fitted effect of over 25% in size; also: potency is read from the fitted curve at half-maximal effect)
# Summary of the method: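 Antagonist mode: compounds in DMSO were pinned onto BG1-Luc-4E2 cells alongside 17beta-estradiol agonist, incubated 21.5 h, and ERE-driven luciferase measured with ONE-Glo. Cytotoxicity was multiplexed using CellTiter-Fluor fluorescence.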
# [9] = qHTS assay to identify small molecule antagonists of the estrogen receptor alpha (ER-alpha) signaling pathway using the BG1 cell line - cell viability counter screen (AID 743081);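 also: compound given together with 17beta-estradiol as the ER stimulus; nearly all actives have a fitted effect of over 45% in size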; also: potency is read from the fitted curve at half-maximal effect
# Aromatase (Homo sapiens) = Aromatase (Homo sapiens) (UniProt P11511); experiment: qHTS assay to identify aromatase inhibitors (AID 743083); also: nearly all actives have a fitted effect of over 55% in size; also: potency is read from the fitted curve at half-maximal effect
# Aromatase (Homo sapiens), sequence (P11511 whole entry, looked up): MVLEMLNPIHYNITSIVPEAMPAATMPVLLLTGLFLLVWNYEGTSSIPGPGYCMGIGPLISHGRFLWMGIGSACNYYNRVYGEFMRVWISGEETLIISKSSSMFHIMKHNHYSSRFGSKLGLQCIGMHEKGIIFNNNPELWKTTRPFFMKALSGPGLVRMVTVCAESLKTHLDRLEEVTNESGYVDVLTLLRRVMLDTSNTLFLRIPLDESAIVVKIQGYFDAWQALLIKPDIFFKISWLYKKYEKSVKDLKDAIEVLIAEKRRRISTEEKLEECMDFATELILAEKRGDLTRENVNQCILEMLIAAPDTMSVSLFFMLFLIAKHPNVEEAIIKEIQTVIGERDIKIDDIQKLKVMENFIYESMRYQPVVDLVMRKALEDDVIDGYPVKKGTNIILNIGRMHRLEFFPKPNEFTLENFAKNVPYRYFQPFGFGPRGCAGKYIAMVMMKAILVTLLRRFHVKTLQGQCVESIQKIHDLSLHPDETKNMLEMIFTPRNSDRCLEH
Structure (SMILES),Potency [1],Potency [2],Potency [3],Potency [4],Potency [5],Potency [6],activation ([7]; at 70.3 µM (top of the series)),Potency [8],Potency [9],Potency (Aromatase (Homo sapiens)),activation [6],activation ([7]; at 32.5 µM (top of the series)),activation ([7]; at 95 µM (top of the series))
O=C(c1ccc(F)cc1)C1CCN(CCn2c(=O)[nH]c3ccccc3c2=O)CC1,inactive,inactive,inactive,inactive,inactive,inactive,21.8% (inactive),inactive,inactive,inactive,,,
CCCCC(CC)COP(=O)(O)OCC(CC)CCCC (stereo not drawn),27.4 µM (active),61.3 µM (active),inactive,4.36 µM [inconclusive] (active),39 µM (active),inactive,,inactive,inactive,inactive,,,
CC[C@H](c1ccc(O)cc1)[C@@H](CC)c1ccc(O)cc1,30.6 µM (active),19.3 µM (active),inactive,inactive,inactive,0.2 nM [inconclusive] (active),-55.2% (active),68.6 µM (active),inactive,inactive and 27.3 µM (active),38.2% [inconclusive] (active),58.6% (active),
CC(=O)OCC(C)OC(C)=O (stereo not drawn),inactive,inactive,inactive,inactive,inactive,inactive,5.73% (inactive),inactive,inactive,inactive,,,
CCC(N)(CO)CO,inactive,inactive,inactive,inactive,inactive,inactive,,inactive,inactive,inactive,,,-5.95% (inactive)
Cn1cc(C(=O)[C@@H]2CCc3nc[nH]c3C2)c2ccccc21,inactive,inactive,inactive,inactive,inactive,inactive,5.8% (inactive),inactive,inactive,inactive,,,
CCN(CCC#N)c1ccc(N=Nc2c(Cl)cc([N+](=O)[O-])cc2Cl)cc1,24.3 µM (active),24.3 µM (active),inactive,inactive,inactive,inactive,-0.554% (inactive),inactive,27.3 µM (active),inactive,,,
Cc1cccc(S(=O)(=O)O)c1C,inactive,inactive,inactive,inactive,inactive,inactive,-6.85% (inactive),inactive,inactive,inactive,,,
CCCC/C=C/CCCCO,inactive,inactive,inactive,inactive,inactive,inactive,,inactive,,inactive,,,
CSc1cnc(C)cn1,inactive,inactive,inactive,inactive,inactive,inactive,,inactive,inactive,inactive,,,0.548% (inactive)
CNC(=O)c1ccccc1,inactive,inactive,inactive,inactive,inactive,inactive,-14.7% (inactive),inactive,inactive,inactive,,,
CC(C)(C)C(=O)OCOC(=O)[C@@H]1N2C(=O)[C@@H](NC(=O)[C@H](N)c3ccccc3)[C@H]2SC1(C)C,inactive,inactive,inactive,inactive,inactive,inactive,,inactive,inactive,inactive,,0.598% (inactive),
O=c1cc(-c2ccc(O)cc2)oc2cc(O)cc(O)c12,55.2 µM (active),61.9 µM (active) and 30.6 µM (active),inactive,,,,,,,,,,
CCCCCCCC/C=C\CCCCCCCCOCCO,25.1 µM (active),11.2 µM (active),inactive,9 µM [inconclusive] (active),56.8 µM (active),,,10 µM (active),39.8 µM (active),35.5 µM (active),,,
CCCCCCCCCCCCCCCS(=O)(=O)Oc1ccccc1,inactive,inactive,inactive,inactive,inactive,inactive,-9.91% (inactive),inactive,inactive,inactive,,,
COC(=O)C1=C(C)NC(C)=C(C(=O)OCC(C)C)C1c1ccccc1[N+](=O)[O-] (stereo not drawn),33.5 µM (active) and 68.6 µM (active),29.8 µM (active) and 54.5 µM (active),inactive,54.9 µM [inconclusive] (active),inactive,inactive,,,inactive,33.5 µM (active) and 61.1 µM (active),,,
ON=C1CCCC1,inactive,inactive,inactive,inactive,inactive,inactive,,inactive,inactive,inactive,,,13.6% (inactive)
